Data as given in PubChem BioAssay (NCATS).
Values joined by “and” are separate entries in the source; they are usually repeats but may differ in a detail not shown here. Equal entries are not always repeated. Results filed as inconclusive are left out. Active and inactive are the calls of the source. Unless noted, calls come from the whole dose curve; as a rule, active = well fitted curve in the direction sought with a large enough effect; inconclusive = small, poorly fitted or top-dose-only effect, or another doubt; inactive = no such curve, though single readings can be large; an effect the other way counts as inactive or inconclusive.

Tests used:
[1] = Counterscreen qHTS for small molecule stabilizers of the endoplasmic reticulum resident proteome: GLuc-NoTag assay (AID 1508627);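 note: SH-SY5Y cells given compound then 100 nM thapsigargin to empty ER calcium; series mostly up to about 76 µM; 0% = thapsigargin alone and -100% = DMSO vehicle control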
In short: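 SH-SY5Y cells stably expressing constitutively secreted GLuc (no SERCaMP tag) were pre-incubated 5 h, treated with compound for 19 h, then 100 nM thapsigargin for 4 h at 37C; medium GLuc read by coelenterazine luminescence.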

[2] = A High-Content qHTS Against Drug Library for the Identification of Small Molecules that Inhibit DYT1 Early Onset Primary Dystonia-Associated Cell Pathology (AID 1645839; calls by dose curve; note: potency is the fitted concentration of half-maximal effect; for % pathology change, negative = correction: series mostly up to about 46 µM)
In short: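 Readout: %pathology, the punctate EGFP-TorsinA distribution from imaging, as the primary channel and cell count as the toxicity counterscreen. HEK293 Flp-In cells expressing delE TorsinA were induced with tetracycline and treated with compound for 48 h.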

[3] = biological target: Cytochrome P450 2C9 (Homo sapiens) (UniProt P11712); experiment: Cytochrome P450 family 2 subfamily C member 9 (CYP2C9) small molecule antagonists: luciferase biochemical (cell-free) qHTS assay (AID 1645842; active = well fitted curve in the direction sought with a large enough effect in the repeat runs; an effect the other way counts as inactive or inconclusive; note: nearly all actives have a fitted effect of over 55% in size; note: potency is the fitted concentration of half-maximal effect; for activity change, negative = inhibition: series mostly up to about 57 µM; % is set by controls: 0 for no effect and ±100 for the full control effect)
Sequence of Cytochrome P450 2C9 (Homo sapiens) (P11712 whole entry, looked up): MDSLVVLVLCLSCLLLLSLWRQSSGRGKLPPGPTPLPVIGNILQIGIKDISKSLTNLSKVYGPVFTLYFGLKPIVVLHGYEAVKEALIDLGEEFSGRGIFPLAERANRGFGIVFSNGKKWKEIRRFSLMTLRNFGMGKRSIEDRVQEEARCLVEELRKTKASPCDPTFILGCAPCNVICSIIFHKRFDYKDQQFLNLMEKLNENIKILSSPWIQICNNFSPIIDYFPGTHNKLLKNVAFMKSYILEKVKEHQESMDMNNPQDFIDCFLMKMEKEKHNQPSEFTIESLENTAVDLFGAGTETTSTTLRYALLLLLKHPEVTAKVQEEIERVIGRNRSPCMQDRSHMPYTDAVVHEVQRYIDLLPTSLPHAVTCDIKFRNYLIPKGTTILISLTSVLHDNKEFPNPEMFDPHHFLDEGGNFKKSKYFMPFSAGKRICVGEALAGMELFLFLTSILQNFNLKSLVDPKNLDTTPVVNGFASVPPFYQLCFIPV
In short: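 Luminescence, after 20 min with luciferin detection reagent, reflected CYP2C9 turnover during a 1 h NADPH-driven reaction at 37C. Enzyme-substrate mix contained 0.4% bovine serum albumin and was preincubated with compound 10 min at room temperature.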

[4] = NCATS anti-infectives library activity on HEK293 viability as a counter-qHTS vs the C. elegans viability qHTS (AID 1745854); note: % is set by controls: 0 for no effect and ±100 for the full control effect
In short: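 HEK293 cells, 1500 per well, exposed 24 hr at 37C in 5% CO2 to compounds in a 1:5 titration, up to 41.7 uM final. Viability read as CellTiter-Glo luminescence after 10 min at room temperature.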

[5] = Primary qHTS for small molecule stabilizers of the endoplasmic reticulum resident proteome: Secreted ER Calcium Modulated Protein (SERCaMP) assay (AID 1508630); note: % is set by controls: 0 for no effect and ±100 for the full control effect
In short: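 GLuc-SERCaMP-expressing SH-SY5Y cells, pretreated 16 h with compound, are challenged with thapsigargin to empty ER calcium stores; after 4 h, coelenterazine is added directly to the medium and luminescence is imaged.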

[6] = biological target: Cytochrome P450 2D6 (Homo sapiens) (UniProt P10635); experiment: Cytochrome P450 family 2 subfamily D member 6 (CYP2D6) small molecule antagonists: luciferase biochemical (cell-free) qHTS assay (AID 1645840; active = well fitted curve in the direction sought with a large enough effect in the repeat runs; an effect the other way counts as inactive or inconclusive; note: nearly all actives have a fitted effect of over 55% in size; note: potency is the fitted concentration of half-maximal effect; for activity change, negative = inhibition: series mostly up to about 57 µM; % is set by controls: 0 for no effect and ±100 for the full control effect)
Sequence of Cytochrome P450 2D6 (Homo sapiens) (P10635 whole entry, looked up): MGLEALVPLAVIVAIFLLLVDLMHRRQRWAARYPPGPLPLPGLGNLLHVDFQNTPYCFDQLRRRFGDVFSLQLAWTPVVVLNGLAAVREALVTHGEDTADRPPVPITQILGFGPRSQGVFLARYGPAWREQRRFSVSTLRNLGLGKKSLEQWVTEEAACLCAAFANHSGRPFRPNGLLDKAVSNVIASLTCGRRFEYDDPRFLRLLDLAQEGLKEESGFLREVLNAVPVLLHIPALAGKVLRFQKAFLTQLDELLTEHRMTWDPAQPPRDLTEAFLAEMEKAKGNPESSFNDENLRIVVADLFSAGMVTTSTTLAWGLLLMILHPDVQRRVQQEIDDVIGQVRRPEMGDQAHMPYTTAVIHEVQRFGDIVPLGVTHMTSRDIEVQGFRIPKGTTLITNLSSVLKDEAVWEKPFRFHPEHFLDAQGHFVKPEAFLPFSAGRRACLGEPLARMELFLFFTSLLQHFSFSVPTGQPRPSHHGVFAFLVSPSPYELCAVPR
In short: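 P450-Glo luminescent screen: recombinant CYP2D6 enzyme–proluciferin substrate mix preincubated with compound 10 min at room temperature, then NADPH regeneration added for 1 h at room temperature. Detection reagent added for 20 min; luciferin light read as relative luminescence units.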

[7] = Primary qHTS for inhibitors of nuclear receptor binding SET domain protein 2 (NSD2) in an isogenic RCH-ACV NSD2 p.E1099K mutant (9B) (AID 1645876); note: nearly all actives have a fitted effect of over 70% in size; note: potency is the fitted concentration of half-maximal effect
[8] = Primary qHTS for inhibitors of nuclear receptor binding SET domain protein 2 (NSD2) in an RCH-ACV wild type WT cells (2C) (AID 1645877); note: nearly all actives have a fitted effect of over 70% in size; note: potency is the fitted concentration of half-maximal effect

C=C[C@H]1CN2CC[C@H]1C[C@@H]2[C@@H](O)c1ccnc2ccc(OC)cc12
inactive: Potency [1] | Potency [2] | Potency [3] | outcome [4]

NC(=O)c1ccccc1O
inactive: Potency [5] | Potency [2] | Potency [6] | Potency [3]

NCCNC(=O)c1ccc(Cl)cn1
inactive: Potency [5] | Potency [2] | Potency [6] | Potency [3] | Potency [7]

CO[C@]12C[C@@H](COC(=O)c3cncc(Br)c3)CN(C)[C@@H]1Cc1cn(C)c3cccc2c13
active: Potency [6] 0.0155 µM
inactive: Potency [5] | Potency [2] | Potency [3]

OC(C#CCN1CCCC1)(c1ccccc1)c1ccccc1
active: Potency [6] 12.3 µM | Potency [3] 8.71 µM
inactive: Potency [5] | Potency [2] | Potency [7] | Potency [8]

COc1cc(C(=S)N2CCOCC2)ccc1O
inactive: Potency [5] | Potency [2] | Potency [6] | Potency [3]

CC(C)(C)CC(C)(C)c1ccc(O)c(-n2nc3ccccc3n2)c1
inactive: Potency [5] | Potency [2] | Potency [6] | Potency [7] | Potency [8]
active: Potency [3] 10.7 µM and 6.92 µM

COc1ccc(CCN(C)CCCN2CCc3cc(OC)c(OC)cc3CC2=O)cc1OC
inactive: Potency [5] | Potency [2] | Potency [6] | Potency [3] | Potency [7] | Potency [8]

Cc1cc2c(OCC(CNC(C)(C)C)OC(=O)c3ccccc3)cccc2[nH]1 (centres undefined)
inactive: Potency [5] | Potency [2] | Potency [7] | Potency [8]
active: Potency [6] 0.246 µM | Potency [3] 3.47 µM

NC(N)=NN=C(/C=C/c1ccc([N+](=O)[O-])o1)/C=C/c1ccc([N+](=O)[O-])o1
inactive: Potency [5]
active: Potency [2] 1 µM | Potency [6] 2.75 µM | Potency [3] 15.5 µM | Potency [7] 0.668 µM | Potency [8] 0.531 µM

CC(C)Cn1cnc2c1c(=O)n(C)c(=O)n2C
inactive: Potency [5] | Potency [2] | Potency [6] | Potency [3] | Potency [7] | Potency [8]

COc1cc(N)c(Cl)cc1C(=O)NC1CCN(Cc2ccccc2)CC1
active: Potency [6] 0.0219 µM
inactive: Potency [5] | Potency [2] | Potency [3]

CCN(CC)CCNC(=O)c1cc(Br)c(N)cc1OC
inactive: Potency [5] | Potency [2] | Potency [3] | Potency [7] | Potency [8]
active: Potency [6] 6.92 µM

CNCCc1ccccn1
inactive: Potency [5] | Potency [2] | Potency [6] | Potency [3] | Potency [7] | Potency [8]

CCNC(=O)NCc1cccc(Cl)c1
inactive: Potency [5] | Potency [2] | Potency [6] | Potency [3] | Potency [7]

CC(=O)Nc1ccc(S(=O)(=O)Nc2ccc([N+](=O)[O-])cc2)cc1
active: Potency [3] 13.8 µM
inactive: Potency [5] | Potency [2] | Potency [6] | Potency [7] | Potency [8]

O=C(Oc1cccc2cccnc12)c1ccccc1
inactive: Potency [5] | Potency [2] | Potency [6] | Potency [3] | Potency [7] | Potency [8]

CCC(C(=O)OCCOCCN(CC)CC)c1ccccc1 (centres undefined)
active: Potency [6] 11 µM
inactive: Potency [5] | Potency [2] | Potency [3] | Potency [7]

COP(=O)(OC)OC(c1ccc(Cl)cc1)P(=O)(OC)OC (centres undefined)
inactive: Potency [5] | Potency [2] | Potency [6] | Potency [3] | Potency [7]

CC(C)CCCC(C)N (centres undefined)
inactive: Potency [5] | Potency [2] | Potency [6] | Potency [3] | Potency [7]

Cc1cc(NS(=O)(=O)c2ccc(N)cc2)nc(C)n1
inactive: Potency [5] | Potency [2] | Potency [6] | Potency [3] | Potency [7] | Potency [8]

N#C/C(=C1\SCC(c2ccccc2Cl)S1)n1ccnc1 (centres undefined)
active: Potency [6] 0.275 µM | Potency [3] 1.55 µM
inactive: Potency [5] | Potency [2]

CN(C)CCC[C@@]1(c2ccc(F)cc2)OCc2cc(C#N)ccc21
active: Potency [6] 13.8 µM and 12 µM
inactive: Potency [5] | Potency [2] | Potency [3] | Potency [7]

Clc1cccc(C(c2ccc3nc[nH]c3c2)n2ccnc2)c1 (centres undefined)
inactive: Potency [5] | Potency [2] | Potency [7] | Potency [8]
active: Potency [6] 15.5 µM | Potency [3] 7.76 µM

CCN[C@@H]1C[C@H](N)[C@@H](OC2OC(CN)=CCC2N)[C@H](O)[C@H]1O[C@H]1OC[C@](C)(O)[C@H](NC)[C@H]1O (some centres undefined)
inactive: activity change, negative = inhibition [5] -24.8% [at 0.478 µM] | % pathology change, negative = correction [2] 3.5% [at 0.369 µM] | activity change, negative = inhibition [6] 2.45% [at 0.91 µM] | activity change, negative = inhibition [3] 10% [at 0.91 µM] | outcome [7] inactive [at 0.588 µM] | activity change, negative = cell killing [8] 2.3% [at 0.588 µM]

OCCOCCN1CCN(C2=Nc3ccccc3Sc3ccccc32)CC1
inactive: Potency [5] | Potency [2] | Potency [6] | Potency [3] | Potency [7] | Potency [8]

C[N+]1(CC2COC(c3ccccc3)(C3CCCCC3)O2)CCCCC1 (centres undefined)
inactive: Potency [5] | Potency [2] | Potency [3]
active: Potency [6] 1.55 µM | Potency [7] 21.1 µM

CC(C)NCC(O)c1ccc2ccccc2c1 (centres undefined)
active: Potency [6] 3.47 µM
inactive: Potency [5] | Potency [2] | Potency [3] | Potency [7] | Potency [8]
